The source of these data is PubChem BioAssay AID2842 (Southern Research Institute, 2010).

The whole screen tested about 24,000 compounds, of which about 1,200 (5%) were called active. Not shown: some 2% with an inconclusive outcome. The rule behind the calls is not given here. These entries were drawn from the full list.

The nature of the experiment: Mycobacterium tuberculosis H37Rv growth inhibition, putative kinase inhibitor library, confirmatory dose response (AID 2842).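 Note: bacteria incubated one week before Alamar blue readout; 0% = bacteria only wells and 100% = bacteria with high antibiotic.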 To be noted: M. tuberculosis H37Rv growth inhibition; CC50: measured here: Vero cell cytotoxicity; inhibition: active compounds read high.
By inhibition is commonly meant the relative decrease from the control value, in per cent. Regarding `CCCNC(=O)CSc1nc2c([nH]c3ccccc32)c(=O)n1-c1ccc(OC)c(OC)c1`, the inhibition was 3.01% (inactive). As for `COc1ccc(C(=O)c2cn(Cc3cccc(F)c3)c3ccccc3c2=O)cc1`, the inhibition was -1.95% (inactive). `CC1CCc2c(sc(NC(=O)c3ccc(-c4nc5ccccc5s4)s3)c2C#N)C1` (configuration not stated): the inhibition is 2.71% (inactive). Turning to `CCOc1cc(C(=O)Nc2nnc(-c3ccc(C)cc3)s2)cc(OCC)c1OCC`, the inhibition is 12.5% (inactive). For the molecule `Cc1ccc(C)c(S(=O)(=O)Nc2ccc(C(=O)N3CCOCC3)cc2)c1`, the inhibition is -13.6% (inactive).

Consider `CCN(c1ccccc1)S(=O)(=O)c1ccc(C(=O)Nc2nc(-c3ccc(C#N)cc3)cs2)cc1`, for which the inhibition is -5.78% (inactive). With `O=C(O)c1cc(-c2ccc(F)cc2)nc2ccccc12`, the inhibition is -3.79% (inactive).

As to `C=CCn1c(=O)c2c(nc(N/N=C/c3ccccc3O)n2C)n(C)c1=O`, the inhibition was 69.7% (inactive). Turning to `CCn1c2c(c(=O)[nH]c1=O)C(c1ccc(O)cc1)C1=C(CC(C)(C)CC1=O)N2` (configuration not stated), the inhibition is -10.5% (inactive). For the molecule `CCSC1=C(C#N)C(c2ccco2)C(C(=O)Nc2ccccc2OC)=C(C)N1` (configuration not stated), the inhibition is 13.1% (inactive). For `O=C(CSc1cn(Cc2ccccc2Cl)c2ccccc12)Nc1nc2ccccc2s1`, the inhibition was 10.2% (inactive).

Take `COC(=O)c1sc2nc(N)c(C#N)c(-c3ccco3)c2c1N`: the inhibition is -11.1% (inactive). As for `O=C1NCCc2c(OCC(=O)N3CCCC3)cccc21`, the inhibition is -13.2% (inactive). Turning to `CCN1C(=O)C2(C(C#N)=C(N)Oc3c2oc(CO)cc3=O)c2ccccc21` (configuration not stated), the inhibition was -2.38% (inactive). Regarding `O=C(CSc1ccc2nnc(-c3cccnc3)n2n1)Nc1cccc(C(F)(F)F)c1`, the inhibition is 2.18% (inactive). On to `Cn1c(=O)c2c([nH]c(=S)n2Cc2ccc(F)cc2)n(C)c1=O`, for which the inhibition is -5.83% (inactive). Regarding `O=c1/c(=C/c2ccc(Br)cc2)sc2nc(-c3ccncc3)nn12`, the inhibition is -4.93% (inactive). Consider `Cc1ccc(S(=O)(=O)CCC(=O)Nc2nc(-c3cccc([N+](=O)[O-])c3)cs2)cc1`, for which the inhibition is -0.9% (inactive). Next, `CCC(CC)C(=O)Nc1nnc(-c2ccc(Br)cc2)s1`: 5.92% (inactive). Regarding `COc1ccc(Cl)c2sc(N3CCN(C(=O)COc4ccccc4)CC3)nc12`, the inhibition was -14.7% (inactive). Regarding `Fc1ccc(-c2nnc(Nc3nc4c(F)cccc4s3)o2)cc1`, the inhibition was 35.7% (inactive). On to `CSc1cccc2sc(Nc3ccccc3Cl)nc12`, for which the inhibition is 43.9% (inactive). Take `COc1cccc(N2CC(NC(=O)N3CCN(c4ccc(F)cc4)CC3)CC2=O)c1` (configuration not stated): the inhibition is 1.73% (inactive).

As to `O=C(CN1N=NC2C(=O)N(c3ccc(F)c(F)c3)C(=O)C21)Nc1cccc(F)c1` (configuration not stated), the inhibition was -18.6% (inactive). As for `COc1ccc(N2C(=O)/C(=C3/C(=O)N(C)c4ccccc43)SC2=S)c(OC)c1`, the inhibition is -6.83% (inactive). As to `NC(=O)N/N=C/c1ccccc1[N+](=O)[O-]`, the inhibition was -0.23% (inactive).

Regarding `Cc1ccc(-n2nnc3c(=O)n(CC(=O)Nc4cccc(F)c4)cnc32)cc1Cl`, the inhibition is 5.52% (inactive). In the case of `O=c1[nH]c(NCCc2ccccc2)nnc1-c1ccccc1`, the inhibition was -9.26% (inactive).

On to `O=C(O)/C=C/C(=O)NCc1cn(-c2ccccc2)nc1-c1ccc(Cl)cc1`, for which the inhibition was -11.2% (inactive). As for `Nc1ncnc2c1c1nc3ccccc3nc1n2CCc1ccccc1`, the inhibition is -4.35% (inactive).

For `COC(CNc1ncnc2c1cnn2-c1ccc(C)c(Cl)c1)OC`, the inhibition was 15.5% (inactive). For `CCOc1cccc(/C=N\NC(=O)Cn2cnc3ccccc32)c1O`, the inhibition was -6.32% (inactive). Next, `Cc1nnc(SCCn2c(N3CCN(Cc4ccccc4)CC3)nc3c2c(=O)[nH]c(=O)n3C)s1`: 4.11% (inactive). `CC(=O)Nc1ccc(NC(=O)NC2CC(=O)N(c3ccc(C)cc3)C2)cc1` (configuration not stated): the inhibition was -0.32% (inactive).

With `Cc1ccc(C)c(-c2nnc(NC(=O)/C=C/c3ccccc3)o2)c1`, the inhibition was 75.9% (inactive). Next, `Cc1cccc(-c2nnn3c2nc(NCCc2ccc(S(N)(=O)=O)cc2)c2ccccc23)c1`: -2.93% (inactive); `O=C(NCCO)c1ccc(CSc2nc3ccccc3c(=O)[nH]2)cc1`: -16.4% (inactive); `Cn1c(=O)c2c(SCC(=O)Nc3nc4ccccc4s3)nc(-c3ccc(F)cc3)nc2n(C)c1=O`: 14.6% (inactive).

For the molecule `NC(=O)c1nc(-c2cccnc2)nc2c1[nH]c(=O)n2-c1ccc(Cl)c(Cl)c1`, the inhibition is 5.29% (inactive). Next, `CCOC(=O)CNc1ncnc(N)c1[N+](=O)[O-]`: 2.73% (inactive). `Fc1ccc2nc(Nc3ccc4c(c3)OCCO4)sc2c1`: the inhibition was 72.2% (inactive). On to `CC(=O)N1CCc2c(sc(NC(=O)c3ccc4ccccc4c3)c2C#N)C1`, for which the inhibition is 13.2% (inactive). Next, `CCOC(=O)c1ccc(Nc2nnc3[nH]c(=O)c4c(C)c(C)sc4n23)cc1`: -12.7% (inactive); `COc1cc(OC)cc(C(=O)NCCc2cc3ccc(C)cc3[nH]c2=O)c1`: -10.9% (inactive); `CCOC(=O)N1CCN(C(c2cccnc2)c2c(O)cc(C)n(CCOC)c2=O)CC1` (configuration not stated): 0.85% (inactive). To `COc1ccc(Cl)c2sc(N(Cc3cccnc3)C(=O)c3cccc(S(C)(=O)=O)c3)nc12` belongs -13.3% (inactive); to `CC(=O)Nc1ccc(NC(=O)CSc2nnc(CNC(=O)c3ccccc3)o2)cc1`, -8.68% (inactive); to `Cn1c(=O)[nH]c(=O)c2c1nc(N1CCC(Cc3ccccc3)CC1)n2CCSc1nc2ccccc2o1`, 19.9% (inactive).

Take `Cc1ccc(CSc2nc3c(c(=O)[nH]c(=O)n3C)n2Cc2ccccc2Cl)cc1`: the inhibition was -2.78% (inactive). As to `CC1CCCN(S(=O)(=O)c2ccc(C(=O)Nc3nc4ccc5ccccc5c4s3)cc2)C1` (configuration not stated), the inhibition is 14.8% (inactive).

Consider `Nn1c(SCC(=O)Nc2ccc(C(F)(F)F)cc2)nncc1=O`, for which the inhibition was -15.7% (inactive). For the molecule `O=C(Nc1nc(-c2ccc3c(c2)OCCO3)cs1)c1cccc(Cl)c1`, the inhibition was -0.85% (inactive).

On to `COc1cc2nc(Nc3cccc(Cl)c3)sc2cc1OC`, for which the inhibition is 48.6% (inactive). Regarding `COc1ccc2c(c1)c(=O)c(C(=O)c1ccc(Cl)cc1)cn2CC(=O)Nc1ccc2c(c1)OCO2`, the inhibition is -1.76% (inactive). On to `CC(C)c1ccc(OCC(=O)N/N=C/c2ccco2)cc1`, for which the inhibition was 6.99% (inactive). Next, `CCOC(=O)c1sc2nc(-c3ccccc3)cc(-c3ccccc3)c2c1N=Cc1cc(I)cc(I)c1O`: -1.26% (inactive); `O=c1[nH]c(NCc2ccc3c(c2)OCO3)nnc1Cc1ccc(F)cc1`: -0.653% (inactive). As for `Nc1nc(SCC(=O)Nc2cccc(F)c2)[nH]c(=O)c1NC(=O)c1ccc(F)cc1`, the inhibition was -6.89% (inactive). `COc1ccc(S(=O)(=O)Nc2cc3c4c(c2)CC(=O)N4CCC3)cc1`: the inhibition is 14.8% (inactive). Next, `Nc1nc(SCc2cccc(Cl)c2)[nH]c(=O)c1NC(=O)c1ccc(C(F)(F)F)cc1`: -5.65% (inactive); `Cc1ccc(Nc2nc(-c3ccc(S(=O)(=O)N4CCC(Cc5ccccc5)CC4)cc3)cs2)cc1`: -2.1% (inactive); `O=C1NC(=O)C(=Cc2nc(-c3ccc(Cl)cc3)n3ccccc23)C(=O)N1`: 15.3% (inactive).

In the case of `NC(=O)COc1ccc(/C=c2\sc3nc(-c4ccccc4Br)nn3c2=O)cc1`, the inhibition was -6.4% (inactive).

Regarding `Cc1ccc(NC(=O)c2cnc(SCC(=O)N3CCOCC3)n(C)c2=O)cc1`, the inhibition was 11.1% (inactive).

In the case of `COc1ccc(Cl)cc1C(=O)Nc1nnc(-c2ccc(Cl)cc2Cl)s1`, the inhibition is 0.42% (inactive). With `CC1CCc2c(C(=O)Nc3ccc(OC(F)(F)F)cc3)csc2C1` (configuration not stated), the inhibition is 7.32% (inactive). To `CCn1c(SCCc2ccccc2)nc2c1c(=O)[nH]c(=O)n2C` belongs 16.5% (inactive); to `O=C(O)c1ccc(Nc2nc(-c3cccnc3)nc3ccccc23)cc1`, 5.44% (inactive).

Take `COc1ccc(OC)c(NC(=O)c2cnc3n(c2=O)CCS3)c1`: the inhibition is 10.9% (inactive). `CCOC(=O)c1nn(-c2ccc(F)cc2)c(=O)c2c(NC(=O)C(CC)c3ccccc3)scc12` (configuration not stated): the inhibition is -11.7% (inactive).

As for `O=C(Nc1nc(-c2nc3ccccc3s2)cs1)c1ccc2ccccc2c1`, the inhibition was 3.09% (inactive). In the case of `Cc1csc(NC(=O)CSc2nnc(CNC(=O)c3cccc(C(F)(F)F)c3)o2)n1`, the inhibition was -15.1% (inactive). Turning to `COc1cc(C)c(S(=O)(=O)Nc2ccc(-n3c(C)nc4ccccc4c3=O)cc2C)cc1C`, the inhibition is -7.48% (inactive). Turning to `O=C(NNc1ncnc2c1cnn2-c1cccc(Cl)c1)c1cccc(Cl)c1`, the inhibition was 85% (inactive). Take `O=C(CSc1nnc2ccc(-c3cccc([N+](=O)[O-])c3)nn12)NCc1ccco1`: the inhibition was 0.47% (inactive). Consider `CS(=O)(=O)c1ccc([N+](=O)[O-])c(NCCCC(=O)O)c1`, for which the inhibition was -6.3% (inactive). Next, `CCOc1ccccc1NC(=O)CSc1nnc(C)c(=O)n1N`: -13.8% (inactive); `O=C(Nc1nnc(-c2cccs2)o1)C(c1ccccc1)c1ccccc1`: 9.32% (inactive); `C#CCn1c(=NC(=O)c2cccc([N+](=O)[O-])c2)sc2cccc(F)c21`: 13.5% (inactive). Consider `CCOC(=O)N1CCc2c(sc(NC(=O)c3ccc(Br)s3)c2-c2nc3ccccc3s2)C1`, for which the inhibition was 4.21% (inactive). For `Cn1c(=O)[nH]c(=O)c2c1nc(SCC(N)=O)n2CC(O)COc1ccc(Cl)cc1` (configuration not stated), the inhibition was -5.17% (inactive). With `Nc1nc2c(s1)CCCC2`, the inhibition is 16.9% (inactive). Consider `COC(=O)C(C)Sc1nnc(Cc2cc(=O)[nH]c(=O)[nH]2)n1-c1ccc(Cl)cc1` (configuration not stated), for which the inhibition was -6.18% (inactive). As for `Cc1ccc(-n2c(=O)[nH]c3c(C(N)=O)nc(-c4ccc(C(C)C)cc4)nc32)cc1C`, the inhibition is -7.6% (inactive). For the molecule `COc1ccc(-n2nc3c(c2NC(=O)Cc2cccs2)CSC3)cc1`, the inhibition was -3.68% (inactive). Regarding `Cc1cccc(NC(=O)C2C(=O)CN(c3ccccc3)C2=O)c1` (configuration not stated), the inhibition was -3.29% (inactive). For the molecule `O=C(/C=C/c1ccccc1Cl)Nc1nc(-c2nc3ccccc3s2)cs1`, the inhibition is -0.67% (inactive).
